The values that follow come from ChEMBL document CHEMBL1157539, “Thousands of chemical starting points for antimalarial lead identification” (Nature, 2010).

Holding throughout (assay type): functional
Experiment [1] concerns Plasmodium falciparum. Kind of experiment: GSK_TCMDC: Inhibition of Plasmodium falciparum 3D7 in whole red blood cells, using parasite LDH activity as an index of growth. Test compounds present at 2uM.
The subject of experiment [2] is Plasmodium falciparum. Kind of experiment: GSK_TCMDC: Inhibition of Plasmodium falciparum Dd2 in whole red blood cells, using parasite LDH activity as an index of growth. Test compounds present at 2uM.
The subject of the next experiment is HepG2. Kind of experiment: GSK_TCMDC: Percent inhibition of human HepG2 cell line. Test compounds present at 10uM.

As to `Cc1cc(N2CCC(C)CC2)nc2cc(O)ccc12`, the Inhibition came to 89% with Plasmodium falciparum [1], 41% with Plasmodium falciparum [2] and 31% in the experiment with HepG2.
The like results for `Cc1nc2nc(N)nc(N)c2c(C)c1Cc1c(Cl)cccc1Cl.Cl` were, in that order, 94%, 5% and 7%.
The like results for `NCCNS(=O)(=O)c1ccc(-c2ccnc3[nH]c(-c4ccncc4)cc23)cc1.O=C(O)C(F)(F)F` were, in that order, 96%, 95% and 0%.
Take `O=C(Nc1ccc(CC(=O)N2CCc3cc(Cl)c(N4CCN(C/C=C/c5ccccc5)CC4)cc32)cc1)Nc1cccc([N+](=O)[O-])c1`: the Inhibition is 95% with Plasmodium falciparum [1], 27% in the experiment with Plasmodium falciparum [2] and 0% in the experiment with HepG2.
As to `CS(=O)(=O)N(c1cccc(F)c1)c1cc(C(=O)N[C@@H](Cc2ccccc2)[C@H](O)CNCc2cccc(C(F)(F)F)c2)cc(N2CCCC2=O)c1.O=CO`, the Inhibition was 98% in the experiment on Plasmodium falciparum [1], 92% in the experiment on Plasmodium falciparum [2] and 14% with HepG2.
The matching figures for `Cl.N#Cc1ccc2c(c1)CCN(CCC1CCC(NC(=O)/C=C/c3cccc4cc[nH]c34)CC1)CC2` (stereo not given): 89%, 29% and 22%.
The matching figures for `CCOc1ccc2c(=NN=Cc3cc(OC)c(OC)c(OC)c3)cc(C)[nH]c2c1`: 100%, 99% and 18%.
The matching figures for `O=C(/C=C/c1ccc(Cl)cc1)NCCCCCN1CCC(C(=O)Nc2ccc(Cl)cc2)CC1`: 99%, 0% and 27%.
In the case of `Oc1ccc(-c2ccccc2)cc1CN1CCCCC1`, the Inhibition worked out at 93% in the experiment on Plasmodium falciparum [1], 70% with Plasmodium falciparum [2] and 3% with HepG2.
The like results for `O=C(Nc1ccc(C(=O)Oc2cccc3ccccc23)cc1)N[C@@H](Cc1ccc(O)cc1)C(=O)NC1CCN(Cc2ccc(O)cc2)C1.O=C(O)C(F)(F)F` (stereo not given in full) were, in that order, 87%, 0% and 0%.
